High-throughput results: PubChem BioAssay, several laboratories
SENP7 inh: blocks the human protease SENP7; Q9BQF6; recombinant SENP7, Z-RLRGG-aminoluciferin luminescence, 40 min; inhibition, % at 5 µM; actives 1.5% (n = 330,000); AID 434973;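 active = inhibition above about 50% at the single test dose, limit read from the data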;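 also: plate controls were DMSO with enzyme for no effect and no enzyme buffer wells for full effect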
Target sequence (Q9BQF6 706-1050 limits assumed): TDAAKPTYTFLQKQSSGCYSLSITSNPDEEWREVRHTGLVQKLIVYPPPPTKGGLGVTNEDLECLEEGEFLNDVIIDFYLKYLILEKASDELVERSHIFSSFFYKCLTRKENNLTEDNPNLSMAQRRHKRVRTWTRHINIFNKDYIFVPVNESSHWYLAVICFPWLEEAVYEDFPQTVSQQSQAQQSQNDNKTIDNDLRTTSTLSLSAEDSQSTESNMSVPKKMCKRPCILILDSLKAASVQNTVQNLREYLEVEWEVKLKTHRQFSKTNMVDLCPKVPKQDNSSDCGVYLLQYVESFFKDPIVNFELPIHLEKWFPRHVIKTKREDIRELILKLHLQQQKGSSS
Platelet DG rel: modulates dense granule release in human platelets | human platelet-rich plasma, SFLLRN dense granule ATP release, luminescence | actives 0.22% (n = 300,000) | inhibition, %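 (compounds screened at 7.5 µM in platelet-rich plasma)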;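 active = mean replicate score, as percent of positive control, at or above 50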
SENP8 block-1: inhibitors of human SENP8 protease; actives 1.2% (n = 330,000); Q96LD8; inhibition, % at 10 µM; purified SENP8, Z-RLRGG-aminoluciferin cleavage, luminescence; in the data active = inhibition above about 50%
Target sequence (Q96LD8 whole entry, looked up): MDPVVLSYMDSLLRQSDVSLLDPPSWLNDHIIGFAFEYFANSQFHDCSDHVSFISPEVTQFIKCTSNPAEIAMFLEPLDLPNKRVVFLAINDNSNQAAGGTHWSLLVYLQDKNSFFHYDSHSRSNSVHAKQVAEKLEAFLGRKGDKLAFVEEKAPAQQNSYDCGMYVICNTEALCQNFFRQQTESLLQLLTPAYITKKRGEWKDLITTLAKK
SENP8 block-2: inhibitors of human SENP8 protease | actives 0.64% (n = 360,000) | AID 602440 | inhibition, % at 20 µM | recombinant SENP8, Nedd8 substrate fluorescence; in the data active = inhibition mostly above about 40%, no sharp cut-off; inactive = mostly below about 27%
SENP6 block: SENP6 protease inhibition; inhibition, % at 10 µM; Q9GZR1; actives 1.8% (n = 330,000); Recombinant SENP6 catalytic domain, aminoluciferin luminescence;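 active = inhibition above about 50% at the single tested dose, limit read from the data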;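 also: plate controls were DMSO wells with enzyme for no effect and DMSO wells lacking enzyme for full effect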
The depositor's hits bear a star; ? = inconclusive; · = not tested or not shown. Hits are enriched below; roughly 2.4% of the tested compounds scored in any of these assays.

SMILES | SENP7 inh | Platelet DG rel | SENP8 block-1 | SENP8 block-2 | SENP6 block
O=C(Nc1ccc2c(c1)OCO2)c1n[nH]c(=O)c2ccccc12 | 62* | 11 | 38 | 20 | 67*
CNC(=O)OCc1snc(-c2ccccc2)c1COC(=O)NC | · | · | · | 12 | ·
C=CCN1C(=O)/C(=C2/Sc3ccccc3N2C)SC1=Nc1c(C)n[nH]c1C | -17 | 53* | -1 | 34 | -33
COc1ccc(S(=O)(=O)N(C)CC(=O)Nc2ccc3c(c2)OCO3)cc1OC | 7 | 71* | 2 | 9 | -5
COc1ccc(-c2cn(CCC(=O)O)c(-c3ccc(Cl)nc3)n2)cc1 | 14 | · | -17 | -72 | -5
COc1ccccc1-c1noc(-c2ccccc2)n1 | 93* | 12 | 87* | 17 | 92*
O=[N+]([O-])c1cc([N+](=O)[O-])c2nonc2c1Nc1ccccc1O | 20 | 5 | 8 | 22 | 26
O=C1C(O)=C(O)C(=O)c2ccccc21 | 55* | · | 58* | 61* | 80*
Cc1cc(/C=N/NC(=O)c2cccc([N+](=O)[O-])c2)c(C)n1-c1ccc(Cl)cc1Cl | 4 | -1 | -2 | 52* | 0
CCn1c2ccccc2nc2cc3c(cc21)c(Cl)c(=O)c1ccccc13 | · | · | · | 81* | ·
O=c1cc(CN2CCN(c3ccccc3O)CC2)nc2sccn12 | -2 | 72* | 2 | -18 | -4
COc1cc(/C=C2\C(=N)N3N=C(S(C)(=O)=O)SC3=NC2=O)ccc1OS(=O)(=O)c1ccc(C)cc1 | 2 | -6 | -4 | -180 | 9
Nc1[nH]n2c(=O)cc(-c3ccccc3)nc2c1N=Nc1ccc(S(N)(=O)=O)cc1 | 8 | 2 | 5 | 60* | 17
Oc1c(Cl)cccc1C=Nc1cc(C(F)(F)F)ccc1N1CCCC1 | 1 | ? | 5 | 8 | 1
COC(=O)c1ccc(NC(=O)CCN2C(=O)C3CC=CCC3C2=O)cc1 (stereo not given) | -2 | · | -13 | 3 | -4
CC(=O)Nc1cc2c(cc1[N+](=O)[O-])-c1ccccc1C2O (stereo not given) | · | · | · | 41* | ·
CC1CCCN(C(=O)CN(C)S(=O)(=O)c2cccc3nsnc23)C1 (stereo not given) | 3 | 11 | 2 | 13 | -17
CCc1ccc(OCCn2cccn2)cc1 | 1 | -3 | -2 | 4 | -17
CC1CC(C)(C)OC(C[N+]2(C)CCCCC2)O1 (stereo not given) | -14 | -6 | -5 | 14 | -6
Cc1ccccc1-n1c(=O)cc(N2CCN(C(=O)c3ccco3)CC2)[nH]c1=O | 8 | 52* | 2 | 3 | 7
Cc1ccccc1NC(=O)CSc1nnc(-c2ccco2)c(-c2ccco2)n1 | 5 | 3 | 8 | 42* | 7
CC(C)(C)c1ccc(C(=O)Nc2cccc([N+](=O)[O-])c2)cc1 | · | -1 | · | 1 | ·
CCOC(=O)c1cc2cc([N+](=O)[O-])ccc2oc1=O | 1 | 59* | -8 | 28 | -11
CC(=O)C1=CN(Cc2ccccc2)CCC1=O | · | · | · | 9 | ·
O=C(Nc1ccc(-c2ccccc2)cc1)c1ccccc1 | 0 | -1 | 1 | -64 | 10
SMILES | SENP7 inh | Platelet DG rel | SENP8 block-1 | SENP8 block-2 | SENP6 block
O=C(N=C1N=C2C=CC(Br)=CN2Cc2ccccc21)c1ccc([N+](=O)[O-])cc1[N+](=O)[O-] | 67* | 26 | 56* | 13 | 78*
CC(=O)Nc1cc(OC(C)=O)c2nonc2c1OC(C)=O | 92* | · | 70* | 33 | 82*
O=C(O)c1cc(NN=Nc2ccc(Br)cc2)cc([N+](=O)[O-])c1 | 15 | 18 | 11 | 28 | 52*
Cn1cccc1/C=C1\SC(=S)N(NC(=O)c2ccccc2O)C1=O | 0 | 12 | 7 | 47* | -19
CCCC(=O)c1cc(F)c(N2CCN(S(=O)(=O)c3ccccc3)CC2)cc1C | 7 | 0 | -5 | 12 | -10
COc1ccc2nc(NC(=O)c3ccccc3C(=O)O)sc2c1 | -7 | 3 | -1 | 10 | -19
CCN(CC)S(=O)(=O)c1ccc2c(c1)c(=O)c(C(=O)NCCc1ccccc1)cn2C | -13 | -2 | 2 | 21 | 8
Nc1ncnc2c1ncn2[C@@H]1O[C@H](CO)[C@@H](O)[C@H]1O | 8 | 81* | -4 | 6 | 0
COc1ccc(N2CCN(C(=O)COC(=O)c3oc4ccccc4c3C)CC2)cc1 | -3 | · | 9 | 10 | 0
Cc1ccc(Nc2nc3ccccc3s2)cc1 | 87* | 12 | 72* | 9 | 82*
CCOc1ccc(NC(=O)CN(C)C(=O)C2CCN(C(=O)Nc3ccccc3)CC2)cc1OCC | · | · | · | 7 | ·
COc1ccc2[nH]c(C)c(C(=O)CN(C)CC3OCCO3)c2c1 | 1 | 1 | 0 | · | -6
Cc1nc(NC(=O)c2ccccc2)sc1-c1csc(Nc2ccc(Cl)cc2Cl)n1 | 59* | 16 | 33 | · | 51*
Cc1ccc(-c2nn3c(=O)c(C)nnc3s2)cc1 | 3 | -3 | 1 | 3 | 5
Cc1c(Cl)cccc1-n1cnc(=O)c2ccccc21 | 1 | 0 | 5 | 6 | -11
CCOC(=O)C(OC(=O)c1sc(=S)n(C)c1C)C(C)=O (stereo not given) | -4 | 50* | 7 | 18 | -12
CCn1c(=O)cc(N2CCN(Cc3ccccc3)CC2)[nH]c1=O | -11 | 53* | -11 | 8 | -4
O=C(NCC(=O)N(CC1CCCO1)C(C(=O)NC1CCCC1)c1ccc(F)cc1)c1ccco1 (stereo not given) | 0 | · | -6 | 21 | -12
O=C(CNC(=O)c1cccnc1)N=Nc1c(O)[nH]c2c(Br)cc(Br)cc12 | 11 | 1 | -4 | 44* | 9
O=C(O)CCN1C(=O)/C(=C\c2cccc(OCC(=O)Nc3ccc(Cl)cc3)c2)SC1=S | -8 | 6 | 1 | 27 | 35
Cc1cc(C(=O)c2ccccc2)cc(C)c1O | · | · | · | 13 | ·
COc1ccc(-c2cc3nc(C)cc(N)n3n2)cc1 | 97* | 94* | 95* | -179 | 96*
COCCNc1ncnc2c1cnn2Cc1ccccc1Cl | 2 | -3 | 5 | 14 | 2
Cc1nc2nc(-c3ccc(Cl)cc3)cn2nc1C | -6 | 8 | 62* | -500 | 69*
Cc1ccc(-c2csc(NC(=O)C3=COCCO3)n2)cc1 | 59* | -3 | 33 | -11 | 70*
SMILES | SENP7 inh | Platelet DG rel | SENP8 block-1 | SENP8 block-2 | SENP6 block
Cc1ccc(C(=O)Nc2ccc3nc(C)sc3c2)s1 | 0 | 4 | 0 | 20 | 0
CC(C)N(Cc1ccccc1)C(=O)COC(=O)c1c(F)cccc1F | 4 | · | 2 | 8 | 2
CCOC(=O)c1c(-c2cccs2)csc1NC(=O)c1ccncc1 | -4 | 3 | -3 | -36 | 1
COc1ccc(-c2nc(NC(=O)c3ccco3)sc2C)cc1 | · | · | · | -41 | ·
COc1ccc(S(=O)(=O)c2ccc(O)cc2)cc1 | -2 | -2 | -1 | 8 | -19
Nc1nc2ccccc2n1C(=O)c1cccs1 | 74* | 16 | 58* | -45 | 11
Oc1ccc(/C=N/N(c2ccccc2)c2ccccc2)c(O)c1O | 5 | 7 | 10 | 32* | 12
CNS(=O)(=O)c1cc(NC(=O)c2cncn2-c2ccccc2)ccc1C | 2 | 10 | -5 | -2 | -2
